# Paper PMC4336329 (PLoS ONE, 2015)
# About 14,000 (4.5%) of roughly 310,000 compounds showed an effect of 50% or more. The effect is printed as a negative number. What follows is part of a selection rich in strong results, with near analogues and random picks from the rest.
# Target: human ether-à-go-go-related gene (hERG) potassium channel (human, UniProt Q12809)
# Test: primary screen, population patch clamp on CHO cells stably expressing hERG; higher = less effect of the substance
# 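Note: peak tail current of the secondary pulse compared with the same well before compound.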
# Chain of human ether-à-go-go-related gene (hERG) potassium channel (Q12809 whole entry, looked up): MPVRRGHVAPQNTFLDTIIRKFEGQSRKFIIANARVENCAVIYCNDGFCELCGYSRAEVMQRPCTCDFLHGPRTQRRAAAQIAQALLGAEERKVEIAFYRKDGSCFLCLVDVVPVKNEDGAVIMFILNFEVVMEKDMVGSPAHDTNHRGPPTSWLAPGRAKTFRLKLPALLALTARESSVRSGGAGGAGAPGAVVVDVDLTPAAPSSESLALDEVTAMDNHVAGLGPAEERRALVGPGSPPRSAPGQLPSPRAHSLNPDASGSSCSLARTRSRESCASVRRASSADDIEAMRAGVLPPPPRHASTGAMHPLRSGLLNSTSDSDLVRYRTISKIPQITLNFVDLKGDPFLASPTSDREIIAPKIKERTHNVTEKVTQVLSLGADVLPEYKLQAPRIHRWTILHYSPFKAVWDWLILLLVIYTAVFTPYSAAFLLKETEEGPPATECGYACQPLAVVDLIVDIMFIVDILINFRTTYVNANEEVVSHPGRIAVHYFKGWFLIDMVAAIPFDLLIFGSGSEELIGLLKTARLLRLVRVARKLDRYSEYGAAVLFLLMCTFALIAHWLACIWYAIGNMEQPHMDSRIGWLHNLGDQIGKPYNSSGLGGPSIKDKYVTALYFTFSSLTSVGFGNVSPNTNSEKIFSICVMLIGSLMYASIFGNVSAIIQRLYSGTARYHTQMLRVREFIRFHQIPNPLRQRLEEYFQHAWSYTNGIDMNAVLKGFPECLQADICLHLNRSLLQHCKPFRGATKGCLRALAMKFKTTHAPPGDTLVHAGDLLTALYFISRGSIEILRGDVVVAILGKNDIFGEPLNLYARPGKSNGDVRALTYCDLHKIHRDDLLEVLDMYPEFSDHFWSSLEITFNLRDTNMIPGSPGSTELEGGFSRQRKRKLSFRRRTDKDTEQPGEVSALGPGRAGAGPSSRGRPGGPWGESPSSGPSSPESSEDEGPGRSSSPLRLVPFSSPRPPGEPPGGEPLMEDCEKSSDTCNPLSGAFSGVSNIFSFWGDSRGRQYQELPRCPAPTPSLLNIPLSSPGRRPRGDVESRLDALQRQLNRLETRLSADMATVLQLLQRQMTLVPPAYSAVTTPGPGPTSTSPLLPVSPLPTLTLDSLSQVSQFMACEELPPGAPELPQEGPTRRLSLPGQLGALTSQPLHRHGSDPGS
row,Compound,"hERG current change (%, negative = inhibition) at 10uM [%]"
1,COc1ccc(/C=N\NC(=O)c2cc(O)c(O)c(O)c2)cc1CN1CCN(c2ccc(F)cc2)CC1,14.6
2,CN(CCCC(=O)NCc1ccc2c(c1)OCO2)S(=O)(=O)c1ccc([N+](=O)[O-])cc1,-68.1
3,CN1CCN(c2ccccc2NC(=O)c2ccc(Br)o2)CC1,-67.9
4,CCOC(=O)N1CCC(N2C(=O)c3ccccc3C2Nc2cccnc2)CC1 (centres unmarked),1.81
5,O=S(=O)(/N=C(/Nc1ccccc1F)c1ccccc1)c1ccccc1,4.57
6,Cc1cc(C)c2c(n1)nn1c(N3CCN(c4ccccc4C)CC3)cc(C)nc21,7.78
7,Cn1cc(CN2CCC(n3nccc3NC(=O)c3ccccc3Cl)CC2)cn1,-32.9
8,O=C1CCCC2=C1C(c1ccccc1)C1C(=O)c3ccccc3C1=N2 (centres unmarked),6.16
9,COCC(=O)Nc1cccc(-c2ccc3nncn3n2)c1,9.97
10,COCCn1c(=S)[nH]c2cc(C(=O)NCCc3ccccc3)ccc2c1=O,-2.2
11,CCCCCNC(=O)C1c2ccccc2Oc2ccccc21,2.44
12,CCCCCn1c(=O)c(C(=O)OCC)c(O)c2ccccc21,-64
13,O=C(CNS(=O)(=O)c1ccc(Br)cc1)N1CCN(c2ccc(F)cc2)CC1,-56.5
14,COc1ccc(NC(=O)N2CCN(c3cccc(C(F)(F)F)c3)CC2)cc1OC,-1.73
15,O=C1CNC(=O)/C(=C\c2ccccc2)N1,11.8
16,Cc1nc2ccccc2c(=O)n1-c1ccc([N+](=O)[O-])cc1,7.26
17,O=C(Cn1c(CO)nc2ccccc21)Nc1cc(C(F)(F)F)ccc1N1CCOCC1,1.37
18,Cc1ccccc1CSc1ccc2nnc(-c3ccccn3)n2n1,-81.6
19,COc1ccc(C(=O)OCC(=O)NCC2CCCO2)cc1 (centres unmarked),17.7
20,Cc1cc(F)ccc1NC(=S)NC1CCCC1,17.9
21,Cc1cc2c(cc3c(=O)n(CC(=O)NCCCN4CC(C)CC(C)C4)ncn32)s1 (centres unmarked),-53.4
22,CCCCn1c(=NC(=O)c2ccc3c(c2)OCO3)c(C#N)cc2c(=O)n3cccc(C)c3nc21,-5.68

row,Compound,"hERG current change (%, negative = inhibition) at 10uM [%]"
1,COc1ccc(-c2nnc(SC(C)C(=O)NCc3ccc4c(c3)OCO4)n2Cc2ccco2)cc1 (centres unmarked),-55.1
2,O=C(Cn1ccc(NC(=O)OCc2ccccc2)nc1=O)NCCCn1ccnc1,6.72
3,Cc1cc(C)c(S(=O)(=O)N2CCN(C(=O)c3ccc4c(c3)OCO4)CC2)c(C)c1,-31.4
4,CCCCCCn1c(CN2CCCCC2)nc2c1c(=O)n(C)c(=O)n2C,-35.7
5,Cc1ccc2cc3cc(C(=O)NCCN4CCOCC4)oc3nc2c1,-14.5
6,CC(C)CSc1oc(-c2ccco2)nc1S(=O)(=O)c1ccccc1,-19.7
7,Cc1ccc(OCC(=O)NCC(=O)Nc2ccc(F)c(F)c2F)c([N+](=O)[O-])n1,-34.4
8,CCC(C)(C(=O)NC1CCCCC1)N(Cc1ccco1)C(=O)CC1NC(=O)NC1=O (centres unmarked),5.88
9,Cc1ccc(-c2csc3ncnc(N4CCN(Cc5ccccc5)CC4)c23)cc1,18
10,CCCCn1c(SCC(=O)Nc2nnc(C)s2)nc2c1c(=O)n(C)c(=O)n2C,-12.4
11,CCCOc1ccc(-c2c(C(=O)N/N=C(\C)c3ccco3)nnn2-c2nonc2N)cc1,22.5
12,OCC[C@@H]1C[C@@H](O)[C@H](O)[C@@]2(Cc3ccccc3CCO2)O1,11
13,CN(C)c1ccc(NC(=O)Nc2csc3ccccc23)cc1,18.4
14,COc1ccc(-c2cc(C(F)(F)F)c(C#N)c(SCC(=O)Nc3nc(C)co3)n2)cc1,1.46
15,Cc1cccn2c(=O)nc(SCC(=O)N3CC(C)OC(C)C3)nc12 (centres unmarked),1.96
16,COc1ccc(CC(=O)NCc2cccs2)cc1OC,2.71
17,COCCCN=Cc1c(-c2ccccc2)[nH]n(-c2nc3ccccc3s2)c1=O,-75.1
18,COc1ccccc1NC(=O)c1ccc(NC(=O)COC(=O)CC(NC(=O)c2ccccc2Cl)c2ccccc2)cc1 (centres unmarked),6.73
19,O=C(Nc1ccccc1N1CCCC1)c1ccccc1Cl,6.75
20,O=[N+]([O-])c1ccc(C(=S)N2CCN(Cc3ccccc3)CC2)cc1,-57.6
21,O=S1(=O)CCS(=O)(=O)C1c1ccccc1,-1.95
22,Cc1cc(/C=C2/C(=N)N3C(=NC2=O)SN=C3S(C)(=O)=O)c(C)n1-c1ccccc1,0.917

row,Compound,"hERG current change (%, negative = inhibition) at 10uM [%]"
1,O=C(NNC(=O)c1csc(N2CCOCC2)n1)c1ccc(=O)[nH]c1,6.26
2,Cl.N=c1sccn1CC(=O)N1N=C(c2ccc(Cl)cc2)CC1c1ccco1 (centres unmarked),-79.5
3,Cc1cc(NC(=O)c2cccc(S(=O)(=O)N3c4ccccc4CC3C)c2)no1 (centres unmarked),-7.3
4,O=C(Cc1csc(NC(=O)c2ccc(F)cc2)n1)NO,-3.56
5,COc1ccc(C(=O)NCC(=O)N2CCc3ccccc3C2)cc1,-2.27
6,O=C(NCCCN1CCOCC1)c1sc2cc(F)ccc2c1Cl,-44
7,Cn1ncc(Cl)c1C(=O)Nc1cc(C(F)(F)F)ccc1F,29.5
8,C#CCOCCOCCOCCNc1nc(N2CCN(C(=O)[C@H](C(C)C)n3cc(CCO)nn3)CC2)nc(N2CCN(C(=O)[C@H](C(C)C)n3cc(CCO)nn3)CC2)n1,2.97
9,Cc1cc(C)cc(N(CC(=O)Nc2ccc(Br)cc2)S(=O)(=O)c2c(C)[nH]c(=O)[nH]c2=O)c1,-76.4
10,CN(C)CCNC(=O)COc1ccc(Cl)cc1Cl,-18.2
11,COc1ccc(Cl)cc1C(=O)OCC(=O)NCCNC(=O)COC(=O)c1cc(Cl)ccc1OC,-71.6
12,COc1ccccc1N(CC(=O)NC(C)(C)C)C(=O)CCC(=O)Nc1nccs1,-36.5
13,COCCn1c(SCC(=O)NCc2ccccc2)nnc1-c1ccco1,5.7
14,CC1CCC(NC(=O)c2ccc3snnc3c2)CC1 (centres unmarked),21.3
15,O=C(O)c1ccc(N2C(=O)c3cccc(Oc4ccc(Cl)cc4)c3C2=O)cc1,-80.7
16,CCC(CC)C(=O)NCCc1ccc(F)cc1,12.1
17,O=C(NNC1=C(C(=O)C(F)(F)F)CCC1)c1ccccc1Cl,13
18,CCCc1[nH]n(-c2nc3ccccc3s2)c(=O)c1C=NCCCN(CC)CC,-75.9
19,CC(=O)C1=C(O)C(=O)N(c2cccc(Br)c2)C1c1ccccc1Cl (centres unmarked),-4.7
20,CCN(CC(=O)NCc1ccc(F)cc1)C(=O)CN1CCN(c2ccccc2OC)CC1,-61.4
21,COC(=O)c1ccccc1S(=O)(=O)N1CCC(C(=O)OCc2cccc(OC)c2OC)CC1,-13.5
22,O=C(CN1CCOCC1)Nc1c(Cl)cc(Cl)cc1Cl,-2.17

row,Compound,"hERG current change (%, negative = inhibition) at 10uM [%]"
1,CC(CCc1ccccc1)NCC#N.Cl (centres unmarked),18.9
2,O=S(=O)(NCCCSc1ccccc1)c1ccccc1F,-79.6
3,O=C(CNC(=O)c1ccccc1)OCc1ccc([N+](=O)[O-])cc1,-33.9
4,O=C(COc1c(Br)cc(Br)c2cccnc12)N1CCc2ccccc2C1,8.07
5,CCCN1CCN(C(=O)c2oc3ccccc3c2NC(=O)COc2ccc(OC)cc2)CC1,-79.5
6,N/C(=N\OC(=O)CSc1ccccc1)c1ccncc1,0.55
7,COc1ccc(CNC(=O)CN(C)Cc2ccc(C(C)(C)C)cc2)cc1.O=C(O)C(=O)O,-4.44
8,CCc1nc(SCC(=O)NCCc2ccccc2)n[nH]1,-3.42
9,CC1CCCN(c2ccc(F)cc2N)C1.Cl (centres unmarked),11.2
10,COc1ccc(S(=O)(=O)N2Cc3ccccc3CC2C(=O)O)cc1 (centres unmarked),-13.1
11,CCn1c(=O)c2c(nc(SCC(=O)NCC3CCCO3)n2C)n(C)c1=O (centres unmarked),-0.794
12,O=[N+]([O-])c1ccccc1N(CC1CO1)S(=O)(=O)c1ccccc1 (centres unmarked),2.02
13,Cc1nnc(NC(=O)CN2CCN(Cc3c(Cl)cccc3Cl)CC2)s1,9.97
14,COc1cc(OC)c(OC)cc1CNCCNC(=O)c1nonc1N.Cl,-0.502
15,CC1(CCc2ccccc2)NC(=O)N(CC(=O)N2CC(=O)Nc3ccccc32)C1=O (centres unmarked),7.19
16,Cc1ccccc1-c1nc(P(=O)(c2ccccc2)c2ccccc2)c(N2CCOCC2)o1,-19.5
17,CN1CCN(c2ccc(S(=O)(=O)N3CCCCC3)cc2NC(=O)Cc2ccccc2F)CC1,-31
18,COc1ccc(CNC(=O)Nc2ccc([N+](=O)[O-])cc2)cc1,5.47
19,CC(C)CNC(=O)c1nn(Cc2ccccc2)c(=O)c2ccccc12,-16
20,Nc1ccn([C@H]2CS[C@@H](CO)O2)c(=O)n1,18
